PTHR1 ag – activates the human parathyroid hormone receptor PTHR1. HEK293 GP2 PTHR1 cells, GloSensor cAMP luminescence, 1 h. Potency, µM (highest dose often 115 µM), for the others: at the highest dose activation, usual class: activators. 410,000 tested, 0.075% active. AID 743266; also: potency is read from the fitted curve at half-maximal effect; nearly all actives have a fitted effect of over 55% in size
Target sequence (Q03431 whole entry, looked up): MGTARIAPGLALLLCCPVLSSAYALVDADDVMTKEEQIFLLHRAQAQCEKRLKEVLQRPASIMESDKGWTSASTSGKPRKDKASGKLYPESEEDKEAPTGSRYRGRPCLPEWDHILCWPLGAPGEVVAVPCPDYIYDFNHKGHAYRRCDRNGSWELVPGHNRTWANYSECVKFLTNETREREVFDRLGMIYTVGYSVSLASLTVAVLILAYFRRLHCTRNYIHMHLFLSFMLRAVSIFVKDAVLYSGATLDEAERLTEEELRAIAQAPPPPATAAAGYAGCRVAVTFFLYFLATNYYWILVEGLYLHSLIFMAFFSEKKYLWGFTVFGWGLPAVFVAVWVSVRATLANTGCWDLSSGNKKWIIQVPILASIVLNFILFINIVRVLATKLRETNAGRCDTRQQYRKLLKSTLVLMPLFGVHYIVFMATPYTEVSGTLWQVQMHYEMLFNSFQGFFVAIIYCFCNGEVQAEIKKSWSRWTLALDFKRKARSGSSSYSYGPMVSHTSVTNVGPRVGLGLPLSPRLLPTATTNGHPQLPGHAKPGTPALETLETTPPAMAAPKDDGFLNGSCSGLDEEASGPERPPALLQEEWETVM
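HEK-293-derived GP2 cells expressing PTHR1 and a GloSensor cAMP reporter, 3,000/well, plated overnight, given luciferin plus IBMX (each 0.5 mM as added) for 1 h at 37 °C, then compound for 1 h at 37 °C. Luminescence was read after 15 min at room temperature.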
Integrin act MD – integrin-mediated muscular dystrophy alleviation activation. 350,000 tested, 0.064% active. Potency, µM (titrated, usually from 38.3 µM), for the others: top-dose activation, actives largely listed as activators. alpha7betagal myoblasts, beta-gal FDG fluorescence, 48 h;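 also: potency is read from the fitted curve at half-maximal effect; 100% = response of the positive control SU9516; nearly all actives have a fitted effect of over 60% in size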
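Alpha7betagal+/- myoblasts (passage 13) were plated 16-24 hr, then exposed to compounds (1:260 dilution of DMSO stock) for 48 hours at 37C. After MPER lysis, β-galactosidase reporter activity was read as FDG fluorescence (ex 480/em 540) after 30 minutes.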
MBNL1-CUG inh – MBNL1-poly(CUG) RNA binding inhibition | TR-FRET MBNL1-His/biotin-(CUG)12 binding, 665/545 ratio | Potency, µM (titrated, usually from 57.5 µM), without a hit: at the highest dose activity change, negative = inhibition, usual class: inhibitors | 280,000 tested, 0.036% active; active = well fitted inhibition curve with a large enough effect in the signal ratio, with a control signal flat, not every such curve was filed as active; inconclusive = small, poorly fitted or top-dose-only effect, or effect the other way, or a change in a side signal; inactive = no such curve, though single readings can be large or run the other way; the % refers to the signal ratio; also: potency is read from the fitted curve at half-maximal effect; % is scaled to controls: 0 for no effect and ±100 for the full control effect
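Compound titration spanned 92 nM–58 uM against the MBNL1-His/biotin-(CUG)12 complex. After 60 min at room temperature with 5 nM streptavidin-XL665 and 0.055 ng/ul terbium anti-His, ratiometric 665/545 nm emission (Ex 340 nm) normalized to controls.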
CBFb-RUNX1 inh – blocks binding between human CBF-beta and RUNX1 | 230,000 tested, under 10 active | Potency, µM (highest dose often 59.8 µM), without a hit: at the highest dose activity, negative = inhibition, actives largely listed as inhibitors | AID 1477 | AlphaScreen CBFb-His/RUNX1-biotin binding, biochemical | Q01196+Q13951; also: % of control where 0% means no effect
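Room-temperature protein-protein interaction test with 30 nM each of His-tagged CBF-beta and biotinylated RUNX1, 15 min with compound, then 90 min with nickel plus streptavidin beads. Signal read in AlphaScreen mode.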
D3 antag – D3 dopamine receptor (human) antagonism | P35462 | max response, negative = inhibition, % | D3R cells, DiscoveRx beta-arrestin luminescence, antagonist mode; active compounds read low | AID 652054 | 360,000 tested, 2.5% active; in the data active = max response below about -50%; inconclusive = no clear call, values can overlap the other calls; also: % is scaled to controls: 0 for no effect and ±100 for the full control effect
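Cells expressing the human receptor were seeded at 1500 cells/well, incubated overnight at 37 degrees C in 5% CO2, then exposed to library compounds with dopamine controls for 90 minutes at 37 degrees C before luminescent detection.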
D3 ag – agonists of human D3 dopamine receptor; P35462; D3R DiscoveRx beta-arrestin cells, luminescence, 90 min; max activation, %; 410,000 tested, 0.58% active; AID 652048; in the data active = max activation above about 30%; also: 0% is about no effect
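Agonist mode: compounds and dopamine controls were applied to plated cells for 90 min at 37 degrees C after an overnight attachment at 1500 cells/well. Luminescent read-out followed 30 - 60 minutes at room temperature with DiscoveRx detection reagent.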
Numbers without * were called inactive; i = inactive; ? = inconclusive; . = not tested or not shown; ! = a repeat was not active; [ ] = dose if it differs, or a comment. Sampled rows, rich in hits. Any-hit rate of the full collection: about 2.8%. Unless noted, calls follow the shape of the dose curve; as a rule, active = well fitted curve in the direction sought with a large enough effect; inconclusive = small, poorly fitted or top-dose-only effect, or another doubt; inactive = no such curve, though single readings can be large; an effect the other way counts as inactive or inconclusive.

SMILES	PTHR1 ag	Integrin act MD	MBNL1-CUG inh	CBFb-RUNX1 inh	D3 antag	D3 ag
COc1ccc(S(=O)(=O)NC(C)C)cc1C(=O)N1CCOCC1	-8%	9%	5%	-1%	12	-8
Cc1ccc(NC(=O)CN(C)C(=O)COc2cc(F)ccc2[N+](=O)[O-])cc1	i	-8%	?	-5%	-53*	-17
O=c1oc(-c2ccccc2F)nc2c1cnn2-c1ccccc1	-7%[57.5 µM]	2%	-9%	-1%	-65*	-23
CN(CCOCCOc1ccc(F)cc1)Cc1ccccc1	?	-10%	-1%	.	-89*	-20
Cc1cccc(NC(=O)c2cc(S(=O)(=O)N(C)c3ccc(F)cc3)ccc2Cl)n1	-21%	-1%	.	.	-57*	1
COc1cccc(-c2cnc3c(NC(C)=O)cc(-c4ccc(C(=O)NC5CC5)cc4)cn23)c1	10%	.	.	.	73	7
Cc1oc(-c2nc3ccccc3n2C)cc1C(=O)c1ccccc1	-17%[57.5 µM]	-20%	-3%	-26%	-60*	3
COc1ccccc1C(C)NCC(=O)Nc1c(F)cccc1F (stereo not drawn)	12%	10%	5%	1%	-56*	-28
Cc1nnc(SCC2=C(C(=O)O)N3C(=O)C(NC(=O)C(C)n4nc(C(F)(F)F)cc4C)C3SC2)s1 (stereo not drawn)	i	20%	3%	-13%	-25	0
CCn1cc([N+](=O)[O-])c(C(=O)N2N=C(c3ccc4ccccc4c3)CC2c2cc(Br)ccc2O)n1 (stereo not drawn)	i	-57%	1%	-23%	-61*	2
COc1ccc(N(C)S(=O)(=O)c2cccc(C(=O)NCC(c3ccco3)N3CCCC3)c2)cc1 (stereo not drawn)	i	-20%	.	.	-57*	-27
O=C(COC(=O)c1ccc2ccccc2n1)Nc1cccc(S(=O)(=O)NC2=NCCCCC2)c1	i	-26%	?	1%	-5	-3
Cc1ccc(C2CC(c3ccccc3)=NN2C(=S)Nc2ccccc2)o1 (stereo not drawn)	i	-6%	1%	-3%	-51*	-3
CSc1ccc(S(=O)(=O)Nc2c(C)cccc2C)cc1	i	2%	-2%	13%	-166*	-9
COc1ccc(NC(=O)CN2C(=O)NC3(CCCCCC3)C2=O)cc1Cl	-16%	14%	.	.	-17	-10
O=C1NCN(c2ccccc2)C12CCN(CCCC(c1ccc(F)cc1)c1ccc(F)cc1)CC2	20%	.	1%	-10%	-104*	-85
Cc1cc(C)cc(NC(=O)Cn2c(=O)n(Cc3ccc4c(c3)OCO4)c(=O)c3oc4ccccc4c32)c1	14%	.	.	.	.	-40
O=c1/c(=C\c2cccnc2)sc2nc3ccccc3n12	-28%	9%	15%	13%	-16	21
CN(C)C(=O)c1cn(-c2ccccc2)nc1-c1cc2ccccc2o1	-19%	3%	-3%	2%	-16	18
CC1Sc2ccc(C(=O)N(CCc3ccccc3)Cc3ccccc3)cc2NC1=O (stereo not drawn)	-74%	-22%	.	.	-16	-7
C=CCOC(=O)/C(=C\c1ccc(OC)cc1)NC(=O)c1ccco1	i	-3%	7%	1%	-51*	-7
CCc1nn(CC(=O)NCc2ccco2)c(=O)c2cc3c(OC)cccc3n12	-17%	.	.	.	.	-10
COc1ccc(CN(C)C[C@@H]2OCc3cnnn3CCCC(=O)N([C@@H](C)CO)C[C@H]2C)cc1	-2%	8%	.	.	-10	-7
Clc1cccc(N2CCN(CCCN3CCN(c4ccccc4)CC3)CC2)c1	-16%	-59%	.	.	-79*	-4
CC(=O)n1cc([C@H]2C=C(C(=O)NCc3ccccc3)O[C@@H](OCc3ccc(CO)cc3)C2)c2ccccc21	-31%	-19%	-6%	10%	25	5
SMILES	PTHR1 ag	Integrin act MD	MBNL1-CUG inh	CBFb-RUNX1 inh	D3 antag	D3 ag
Cc1ccc(-c2c3c(=O)n(C)c(=O)n(C)c3cn2N2CCOCC2)cc1	i	-15%	3%	-2%	-51*	3
Cc1cc(Cl)ccc1NC(=O)CCC(=O)N/N=C/c1cc([N+](=O)[O-])ccc1O	i	-17%	3%	1%	-56*	-7
CCN1CCN(Cc2ccc(NC(=O)c3cc(NC(=O)c4cc(C)on4)cc(OC)c3)cc2C(F)(F)F)CC1	-13%	-46%	-7%	.	?	-2
CCOc1ccc(CCNC(=O)c2ccc3c(c2)N(Cc2ccc(F)cc2)CCS3)cc1	i	.	.	.	.	0
O=C(CSCc1ccc(F)cc1)N1CCN(c2ccc(Cl)cc2)CC1	-32%	.	.	.	.	80*
COc1cccc(/C=N/NC(=O)NC23CC4CC(CC(C4)C2)C3)c1O	-33%	27%	.	.	-62*	-16
CCOC(=O)C1CCN(Cc2ccc(OC)cc2OC)CC1	-19%	10%	-10%	4%	-6	-11
Cn1c(-c2ccccc2)cc2ccccc21	i	?	-3%	.	18	4
O=C(Cn1c(=O)n(CCc2ccccc2)c(=O)c2c3c(sc21)CCCC3)Nc1ccc(F)c(F)c1	-14%	.	.	.	.	2
CCN(CC)S(=O)(=O)c1ccc(N2CCN(CCOc3ccc(OC)cc3)CC2)nc1	-11%	-1%	-7%	.	-6	61*
COc1cccc(/C=C/C(=O)c2c(O)cc(C)oc2=O)c1O	-29%	-59%	14%	-14%	-74*	1
O=C(C1CC1)N1CCN=C1SCc1ccccc1Cl	-69%	10%	-3%	-5%	-60*	-7
CSc1ccc(/C=C/c2ccc3cccc(O)c3n2)cc1	-31%	-47%	7%	-4%	-58*	-25
CCOC(=O)C1=CC[C@@H](c2ccccc2)N(S(=O)(=O)c2ccc(C)cc2)[C@H]1C=C(C)C	-10%	.	.	.	-6	-7
CCOc1cc(/C=N/Nc2cc(C)nc(-n3nc(C)cc3C)n2)ccc1O	i	-67%	.	-2%	-175*	-41
CCS(=O)(=O)c1ccc(N=Nc2ccc(O)c3ncccc23)c(OC)c1	-15%	-60%	?	.	?	-2
Cc1ccc(N(C)S(=O)(=O)c2cccc(C(=O)OCC(=O)N(C)Cc3ccccc3)c2)cc1	-95%	-5%	.	.	48	1
COc1ccc(OC)c(NC(=O)CSc2nnnn2C2CCCC2)c1	-3%	-23%	-6%	.	2	36*

High-throughput results deposited in PubChem by National Center for Advancing Translational Sciences (NCATS).
